D2 antagonist: D2 dopamine receptor (human) antagonism; HEK293 TREx D2 cells, calcium flux, dopamine EC80; inhibition, % at 10 µM; actives 2% (n = 340,000); AID 485344; in the data active = inhibition above about 30%; inactive = below that, where a call was filed; also: 0% is about no effect
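In this primary screen, negative modulation is detected by tracking calcium flux after an EC80 dopamine challenge in inducible HEK293 T-REx D2 cells preexposed to test compound for 180 s.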
D2 ag-1: activates the human D2 dopamine receptor; P14416; DiscoveRx PathHunter D2 beta-arrestin, luminescence, 90 min; 100% = 57 uM dopamine signal; activation, % (concentration not given with the values); actives 0.084% (n = 360,000); in the data active = activation above about 40%; inconclusive = between about 15% and that limit
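Agonist mode: compounds alone added to overnight-plated D2 PathHunter cells for 90 min at 37 C, with 57 uM final dopamine (EC100) defining full response. Beta-arrestin recruitment detected by chemiluminescent reagent, read after 1 h at ambient temperature.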
D2 ag-2: agonists of human D2 dopamine receptor; activation, % at 2 µM; AID 485358; HEK293 T-REx D2 cells, calcium flux agonist mode; actives 0.53% (n = 340,000);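 active = activation over 3 SD above normal in the single-dose calcium agonist read, cut at about 30% in these data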; also: 0% is about no effect
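Tetracycline-induced HEK293 T-REx cells with force-coupled D2 receptor, plated overnight at 30 C, loaded with no-wash calcium dye. After a 10 s baseline, compound was pin-added and calcium flux read kinetically for 180 s; calcium rises flagged agonists.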
D2 PAM-1: human D2 receptor positive allosteric modulation; DiscoveRx D2 beta-arrestin cells, luminescence, 90 min; 100% = 57 uM dopamine signal; AID 624464; P14416; potentiation, % (concentration not given with the values); actives 0.23% (n = 360,000); in the data active = potentiation above about 50%; inconclusive = mostly about 30% to 49%
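D2 cells co-treated with compound plus 50 nM dopamine (EC20) for 90 min at 37 deg C to detect potentiation. Beta-arrestin recruitment was read as enzyme-fragment luminescence after 1 h at ambient temperature. Full response was set by 57 uM dopamine.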
D2 PAM-2: positive allosteric modulators of human D2 dopamine receptor. potentiation, % at 10 µM. HEK293 T-REx D2, calcium flux, EC20 dopamine potentiation. actives 0.34% (n = 340,000);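 active = potentiation over 3 SD above the plate norm, cut at about 30% in these data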; also: 0% is about no effect
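Tetracycline-induced HEK293 T-REx cells force-coupled to calcium signalling expressed D2; compounds were pin-added after a 10 s baseline, read kinetically 180 s, then an EC20 dopamine challenge followed with a further 180 s calcium read.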
D3 arrestin ag: confirmation of human D3 dopamine receptor agonists, beta-arrestin. shares compounds with D2 ag-2. Potency, µM (doses to about 76.9 µM), inactives show at the top dose activation, usual class: activators. AID 720506. DiscoveRx D3 beta-arrestin cells, luminescence, 90 min. actives 4% (n = 2,300);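 also: potency is read from the fitted curve at half-maximal effect; 100% = dopamine control response; nearly all actives have a fitted effect of over 70% in size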
Target sequence (P35462 whole entry, looked up): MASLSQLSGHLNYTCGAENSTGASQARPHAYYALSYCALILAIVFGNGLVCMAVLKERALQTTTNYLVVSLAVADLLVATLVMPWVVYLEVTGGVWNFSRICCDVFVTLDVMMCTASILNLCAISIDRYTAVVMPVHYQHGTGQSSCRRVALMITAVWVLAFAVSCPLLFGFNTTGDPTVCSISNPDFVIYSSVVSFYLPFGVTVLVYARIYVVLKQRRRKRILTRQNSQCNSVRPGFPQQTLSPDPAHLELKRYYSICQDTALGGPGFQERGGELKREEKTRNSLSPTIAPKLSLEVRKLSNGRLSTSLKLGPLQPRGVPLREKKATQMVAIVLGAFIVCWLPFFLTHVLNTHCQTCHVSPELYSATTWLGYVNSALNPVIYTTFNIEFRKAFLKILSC
D2 ag-3: D2 receptor agonism, beta-arrestin counterscreen | shares compounds with D2 ag-2 | DiscoveRx PathHunter D2 beta-arrestin, luminescence, 90 min; response scale: percent relative to full dopamine signal | Potency, µM (top dose mostly 76.9 µM), without a hit: top-dose activation, hits mostly activators | actives 5.9% (n = 2,300); also: potency is read from the fitted curve at half-maximal effect; % of control where 0% means no effect; nearly all actives have a fitted effect of over 70% in size
* = called active by the depositor; ? = inconclusive; · = no result shown. Shown are actives, neighbours in structure and some others; about 2.4% of the full set was active somewhere. Unless noted, calls follow the shape of the dose curve; as a rule, active = well fitted activation curve with a large enough effect; inconclusive = small, poorly fitted or top-dose-only effect; inactive = flat fitted curve, though single readings scatter.

SMILES	D2 antagonist	D2 ag-1	D2 ag-2	D2 PAM-1	D2 PAM-2	D3 arrestin ag	D2 ag-3
Nc1ccc2[nH]ncc2c1	34*	-1	18	10	-4	?	11%
COc1ccc2[nH]c3c(=O)n(/N=C/[C@H]4C(C)C=C(C)CC4C)c(=O)[nH]c3c2c1 (stereo not given in full)	36*	3	41*	19	-15	10%	4%
Cc1ccc(C)c(N2N=C(C(=O)O)CCC2=O)c1	6	1	0	-2	-8	·	·
O=C(c1cccs1)N(Cc1ccco1)C1CCS(=O)(=O)C1 (stereo not given)	41*	?	58*	21	-20	17%	25%
COc1ccccc1NC(=O)CSc1ccc(-c2ccccn2)nn1	14	-3	-1	4	-4	·	·
Cn1c(C(=O)NCCCN2CCN(c3ccccc3F)CC2)cc2c(=O)[nH]c3ccccc3c21	105*	?	71*	14	-24	10%	29%
CN(C)CCOCCOc1ccc(Cl)cc1Br	19	-5	0	-28	-31	·	·
Cc1ccccc1N1CCN(Cc2cc3c(cc2[N+](=O)[O-])OCO3)CC1	-20	5	0	-41	0	·	·
CCC(=O)OCC(=O)Nc1ccc(OC)cc1[N+](=O)[O-]	-15	-1	0	-3	12	·	·
Cc1ccc(OCCC(=O)OCC(=O)N2CCN(S(=O)(=O)c3ccc(C)cc3C)CC2)cc1	-13	2	0	9	17	·	·
Cc1ccc(N2C(=O)[C@@H]3CSC(c4ccc(Cl)cc4)N3C2=O)cc1 (stereo not given in full)	·	·	0	·	-19	·	·
Cc1ccc(CCNC(=O)C2COc3ccccc3C2)cc1 (stereo not given)	·	·	1	·	16	·	·
O=C(Nc1ccc(C(=O)NCCCN2CCN(c3ccccc3)CC2)cc1)C1=CSCCO1	81*	44*	82*	-19	-20	11%	?
CNC(=O)c1ccc(NC(=O)CC2SC(N3CCCC3)=NC2=O)cc1 (stereo not given)	39*	1	0	11	-11	-9%	-7%
CCC(=O)N/N=C/c1ccc(-c2ccc([N+](=O)[O-])cc2)o1	14	7	0	-1	4	·	·
FC(F)Sc1ccc(NC(=S)N2CCN(c3ccccn3)CC2)cc1	-14	2	31*	-6	1	?	?
CC1(NC(=O)c2cccc(S(=O)(=O)N3CCCc4ccccc43)c2)CCS(=O)(=O)C1 (stereo not given)	-40	-1	0	10	-1	·	·
COc1ccccc1NC(=O)Nc1nnc([C@@H]2C[C@H](O)[C@@H](CO)O2)s1	·	-3	·	-6	·	·	·
CCOc1ccc(NC(=O)CCN2CCN(c3ccccc3OC)CC2)cc1	61*	1	27	-31	-28	-7%	4%
CC(C)c1ccc(CNc2ncccn2)cc1	-18	-1	1	-4	16	·	·
Cc1ncc(COC(=O)C(C)C)c2cc(C(=O)Nc3ccccc3C(F)(F)F)c(=O)oc12	·	·	1	·	11	·	·
Nc1ccn(CC(=O)NCCNc2ccc([N+](=O)[O-])cn2)c(=O)n1	-1	-4	0	-6	-11	-7%	-5%
O=S(=O)(c1ccc(OCC(O)CN2CCN(c3ccccc3)CC2)cc1)N1CCOCC1 (stereo not given)	96*	44*	85*	13	-23	?	7.1µM*
CCN1CCc2c(sc(NC(=S)NC(=O)c3ccc(Cl)cc3)c2C(N)=O)C1	-12	-10	44*	-19	-12	-4%	-10%
Cn1c(=O)c2c(nc(NCc3ccccc3)n2Cc2ccc(Cl)c(Cl)c2)n(C)c1=O	·	·	1	·	-1	·	·
SMILES	D2 antagonist	D2 ag-1	D2 ag-2	D2 PAM-1	D2 PAM-2	D3 arrestin ag	D2 ag-3
COc1ccc([C@H]2CC(=O)C=C(c3cc(F)ccc3F)C2)cc1OC	-8	2	0	7	17	5%	20%
Cc1ccccc1C(=O)Nc1nnc(SCc2cc(=O)c3c(C)ccc(C)c3[nH]2)s1	·	·	1	·	-7	·	·
COc1ccc(C(=O)CN2CCN(c3ncccn3)CC2)cc1	39*	14	80*	-4	-33	26%	27%
Cn1cc(C(=O)N2CCc3ccccc3C2)c(=O)c2cc(S(=O)(=O)N3CCCCC3)ccc21	-11	·	1	·	-17	·	·
CN(Cc1cccs1)C(=O)CCNS(=O)(=O)c1ccc(Br)cc1	-25	7	0	1	6	-5%	0%
FC(F)(F)c1ccccc1CN1CCCC(N2CCN(c3ccccc3)CC2)C1 (stereo not given)	78*	-1	62*	-15	-25	-4%	21%
Cn1c(=NC(=O)COc2ccccc2)sc2cc(F)cc(F)c21	-5	-6	1	-7	2	·	·
O=C(c1c[nH]c2ccccc12)N1CCOCC1	-10	-6	2	-8	8	·	·
Cn1c(=NC(=O)COc2ccccc2)sc2cccc(F)c21	3	-1	2	0	-6	-4%	-2%
CCC(=O)NC1=C(NC(C)c2ccccc2)C(=O)c2ccccc2C1=O (stereo not given)	-15	6	0	?	3	·	·
COc1ccc2c(c1)c1c(c(=O)n(-c3cccc(C)c3)c(=O)n1CC(=O)Nc1c(C)cc(C)cc1C)n2C	·	·	0	·	-2	·	·
CCOc1ccc(/C(C)=N/NC(=O)c2nnn(-c3nonc3N)c2-c2cccs2)cc1	2	-3	10	-1	6	-5%	2%
COc1ccc([C@H]2CC(=O)C=C(c3ccccc3Oc3ccccc3)C2)cc1	7	-5	0	-5	-12	-13%	3%
O=C(NCCc1ccccc1)C(=O)NCC(c1cccnc1)N1CCN(c2ccccc2)CC1 (stereo not given)	·	·	0	·	·	·	·
COc1ccc(C(=O)O)cc1NC(=S)NC(=O)CSc1ccc(Cl)cc1	6	0	-1	0	5	-15%	-4%
O=C(c1ccc(N2CCOCC2)c([N+](=O)[O-])c1)N1CCN(Cc2ccccc2)CC1	-1	3	60*	-6	-20	-2%	4%
Cc1ccc(CNC(=O)c2cc(-c3ccc(Cl)cc3)on2)cc1	·	·	1	·	-3	·	·
Clc1ccc(Cl)c(OCCN2CCCC2)c1	47*	4	1	-5	-14	·	·
Cc1[nH]c2ccccc2c1C(=O)CN1C(=O)C(=O)N(C2CCCC2)C1=O	-3	0	0	-2	6	-15%	-5%
CCOC(=O)N1CCC(N(CCCOC)C(=O)Nc2ccc(CC)cc2)CC1	-8	-2	17	-6	-14	-5%	-1%

From PubChem BioAssay
